# Source: article PMC11062922 (Nature Chemical Biology, 2023)
# Read-outs that look alike come from different tables or passages of the source.
# How the values were obtained:
# TNIK = conditions: read-out: apparent Kd, n = 1
# ULK3 = conditions: read-out: apparent Kd, n = 1
# [1] = compound concentrations:100 nM and 1000 nM (sheet 'Lestaurtinib' of Supplementary Table 1),run:Lestaurtinib_02896_R2,Plate:MR030
# [2] = compound concentrations:100 nM and 1000 nM (sheet 'Lestaurtinib' of Supplementary Table 1),run:Lestaurtinib_02896_R3,Plate:MR030
# [3] = compound concentrations:100 nM and 1000 nM (sheet 'Lestaurtinib' of Supplementary Table 1),run:Lestaurtinib_03252_R1,Plate:MR032
# [4] = compound concentrations:100 nM and 1000 nM (sheet 'Lestaurtinib' of Supplementary Table 1),run:Lestaurtinib_03260_R1,Plate:MR033
substance,measurement,setting,value
Lestaurtinib,potency estimated from few doses,"TNIK; compound concentrations:100 nM and 1000 nM (sheet 'Lestaurtinib' of Supplementary Table 1),run:Lestaurtinib_02802_R2,Plate:MR029",141 nM
same,potency estimated from few doses,"TNIK; compound concentrations:100 nM and 1000 nM (sheet 'Lestaurtinib' of Supplementary Table 1),run:Lestaurtinib_02896_R1,Plate:MR030",444 nM
same,potency estimated from few doses,TNIK; [1],356 nM
same,potency estimated from few doses,TNIK; [2],484 nM
same,potency estimated from few doses,"TNIK; compound concentrations:100 nM and 1000 nM (sheet 'Lestaurtinib' of Supplementary Table 1),run:Lestaurtinib_03172_R2,Plate:MR031",157 nM
same,potency estimated from few doses,"TNIK; compound concentrations:100 nM and 1000 nM (sheet 'Lestaurtinib' of Supplementary Table 1),run:Lestaurtinib_03172_R3,Plate:MR031",561 nM
same,potency estimated from few doses,TNIK; [3],143 nM
same,potency estimated from few doses,TNIK; [4],428 nM
same,potency estimated from few doses,"TNIK; compound concentrations:100 nM and 1000 nM (sheet 'Lestaurtinib' of Supplementary Table 1),run:Lestaurtinib_03260_R2,Plate:MR033",808 nM
same,potency estimated from few doses,"TNIK; compound concentrations:100 nM and 1000 nM (sheet 'Lestaurtinib' of Supplementary Table 1),run:Lestaurtinib_03260_R3,Plate:MR033",717 nM
same,potency estimated from few doses,"ULK3; compound concentrations:100 nM and 1000 nM (sheet 'Lestaurtinib' of Supplementary Table 1),run:Lestaurtinib_02339_R1,Plate:MR001",270 nM
same,potency estimated from few doses,"ULK3; compound concentrations:100 nM and 1000 nM (sheet 'Lestaurtinib' of Supplementary Table 1),run:Lestaurtinib_02339_R3,Plate:MR001",265 nM
same,potency estimated from few doses,"ULK3; compound concentrations:100 nM and 1000 nM (sheet 'Lestaurtinib' of Supplementary Table 1),run:Lestaurtinib_02364_R1,Plate:MR002",301 nM
same,potency estimated from few doses,"ULK3; compound concentrations:100 nM and 1000 nM (sheet 'Lestaurtinib' of Supplementary Table 1),run:Lestaurtinib_02364_R2,Plate:MR002",295 nM
same,potency estimated from few doses,"ULK3; compound concentrations:100 nM and 1000 nM (sheet 'Lestaurtinib' of Supplementary Table 1),run:Lestaurtinib_02367_R1,Plate:MR003",146 nM
same,potency estimated from few doses,"ULK3; compound concentrations:100 nM and 1000 nM (sheet 'Lestaurtinib' of Supplementary Table 1),run:Lestaurtinib_02367_R2,Plate:MR003",218 nM
same,potency estimated from few doses,"ULK3; compound concentrations:100 nM and 1000 nM (sheet 'Lestaurtinib' of Supplementary Table 1),run:Lestaurtinib_02367_R3,Plate:MR003",228 nM
same,potency estimated from few doses,"ULK3; compound concentrations:100 nM and 1000 nM (sheet 'Lestaurtinib' of Supplementary Table 1),run:Lestaurtinib_02381_R1,Plate:MR004",154 nM
same,potency estimated from few doses,"ULK3; compound concentrations:100 nM and 1000 nM (sheet 'Lestaurtinib' of Supplementary Table 1),run:Lestaurtinib_02407_R1,Plate:MR005",137 nM
same,potency estimated from few doses,"ULK3; compound concentrations:100 nM and 1000 nM (sheet 'Lestaurtinib' of Supplementary Table 1),run:Lestaurtinib_02422_R1,Plate:MR006",113 nM
same,potency estimated from few doses,"ULK3; compound concentrations:100 nM and 1000 nM (sheet 'Lestaurtinib' of Supplementary Table 1),run:Lestaurtinib_02422_R2,Plate:MR006",60.5 nM
same,potency estimated from few doses,"ULK3; compound concentrations:100 nM and 1000 nM (sheet 'Lestaurtinib' of Supplementary Table 1),run:Lestaurtinib_02422_R3,Plate:MR006",134 nM
same,potency estimated from few doses,"ULK3; compound concentrations:100 nM and 1000 nM (sheet 'Lestaurtinib' of Supplementary Table 1),run:Lestaurtinib_02437_R1,Plate:MR007",239 nM
same,potency estimated from few doses,"ULK3; compound concentrations:100 nM and 1000 nM (sheet 'Lestaurtinib' of Supplementary Table 1),run:Lestaurtinib_02437_R2,Plate:MR007",253 nM
same,potency estimated from few doses,"ULK3; compound concentrations:100 nM and 1000 nM (sheet 'Lestaurtinib' of Supplementary Table 1),run:Lestaurtinib_02437_R3,Plate:MR007",22.5 nM
same,potency estimated from few doses,"ULK3; compound concentrations:100 nM and 1000 nM (sheet 'Lestaurtinib' of Supplementary Table 1),run:Lestaurtinib_02438_R2,Plate:MR008",236 nM
same,potency estimated from few doses,"ULK3; compound concentrations:100 nM and 1000 nM (sheet 'Lestaurtinib' of Supplementary Table 1),run:Lestaurtinib_02438_R3,Plate:MR008",286 nM
same,potency estimated from few doses,"ULK3; compound concentrations:100 nM and 1000 nM (sheet 'Lestaurtinib' of Supplementary Table 1),run:Lestaurtinib_02443_R1,Plate:MR009",231 nM
same,potency estimated from few doses,"ULK3; compound concentrations:100 nM and 1000 nM (sheet 'Lestaurtinib' of Supplementary Table 1),run:Lestaurtinib_02443_R2,Plate:MR009",239 nM
same,potency estimated from few doses,"ULK3; compound concentrations:100 nM and 1000 nM (sheet 'Lestaurtinib' of Supplementary Table 1),run:Lestaurtinib_02443_R3,Plate:MR009",196 nM
same,potency estimated from few doses,"ULK3; compound concentrations:100 nM and 1000 nM (sheet 'Lestaurtinib' of Supplementary Table 1),run:Lestaurtinib_02473_R1,Plate:MR010",232 nM
same,potency estimated from few doses,"ULK3; compound concentrations:100 nM and 1000 nM (sheet 'Lestaurtinib' of Supplementary Table 1),run:Lestaurtinib_02473_R2,Plate:MR010",253 nM
same,potency estimated from few doses,"ULK3; compound concentrations:100 nM and 1000 nM (sheet 'Lestaurtinib' of Supplementary Table 1),run:Lestaurtinib_02482_R1,Plate:MR011",240 nM
same,potency estimated from few doses,"ULK3; compound concentrations:100 nM and 1000 nM (sheet 'Lestaurtinib' of Supplementary Table 1),run:Lestaurtinib_02482_R2,Plate:MR011",244 nM
same,potency estimated from few doses,"ULK3; compound concentrations:100 nM and 1000 nM (sheet 'Lestaurtinib' of Supplementary Table 1),run:Lestaurtinib_02482_R3,Plate:MR011",219 nM
same,potency estimated from few doses,"ULK3; compound concentrations:100 nM and 1000 nM (sheet 'Lestaurtinib' of Supplementary Table 1),run:Lestaurtinib_02487_R1,Plate:MR012",144 nM
same,potency estimated from few doses,"ULK3; compound concentrations:100 nM and 1000 nM (sheet 'Lestaurtinib' of Supplementary Table 1),run:Lestaurtinib_02487_R2,Plate:MR012",219 nM
same,potency estimated from few doses,"ULK3; compound concentrations:100 nM and 1000 nM (sheet 'Lestaurtinib' of Supplementary Table 1),run:Lestaurtinib_02487_R3,Plate:MR012",250 nM
same,potency estimated from few doses,"ULK3; compound concentrations:100 nM and 1000 nM (sheet 'Lestaurtinib' of Supplementary Table 1),run:Lestaurtinib_02496_R1,Plate:MR013",131 nM
same,potency estimated from few doses,"ULK3; compound concentrations:100 nM and 1000 nM (sheet 'Lestaurtinib' of Supplementary Table 1),run:Lestaurtinib_02496_R2,Plate:MR013",165 nM
same,potency estimated from few doses,"ULK3; compound concentrations:100 nM and 1000 nM (sheet 'Lestaurtinib' of Supplementary Table 1),run:Lestaurtinib_02496_R3,Plate:MR013",254 nM
same,potency estimated from few doses,"ULK3; compound concentrations:100 nM and 1000 nM (sheet 'Lestaurtinib' of Supplementary Table 1),run:Lestaurtinib_02566_R1,Plate:MR014",153 nM
same,potency estimated from few doses,"ULK3; compound concentrations:100 nM and 1000 nM (sheet 'Lestaurtinib' of Supplementary Table 1),run:Lestaurtinib_02566_R3,Plate:MR014",242 nM
same,potency estimated from few doses,"ULK3; compound concentrations:100 nM and 1000 nM (sheet 'Lestaurtinib' of Supplementary Table 1),run:Lestaurtinib_02572_R3,Plate:MR015",329 nM
same,potency estimated from few doses,"ULK3; compound concentrations:100 nM and 1000 nM (sheet 'Lestaurtinib' of Supplementary Table 1),run:Lestaurtinib_02577_R2,Plate:MR016",271 nM
same,potency estimated from few doses,"ULK3; compound concentrations:100 nM and 1000 nM (sheet 'Lestaurtinib' of Supplementary Table 1),run:Lestaurtinib_02577_R3,Plate:MR016",224 nM
same,potency estimated from few doses,"ULK3; compound concentrations:100 nM and 1000 nM (sheet 'Lestaurtinib' of Supplementary Table 1),run:Lestaurtinib_02584_R1,Plate:MR017",232 nM
same,potency estimated from few doses,"ULK3; compound concentrations:100 nM and 1000 nM (sheet 'Lestaurtinib' of Supplementary Table 1),run:Lestaurtinib_02584_R2,Plate:MR017",261 nM
same,potency estimated from few doses,"ULK3; compound concentrations:100 nM and 1000 nM (sheet 'Lestaurtinib' of Supplementary Table 1),run:Lestaurtinib_02584_R3,Plate:MR017",254 nM
same,potency estimated from few doses,"ULK3; compound concentrations:100 nM and 1000 nM (sheet 'Lestaurtinib' of Supplementary Table 1),run:Lestaurtinib_02601_R1,Plate:MR018",290 nM
same,potency estimated from few doses,"ULK3; compound concentrations:100 nM and 1000 nM (sheet 'Lestaurtinib' of Supplementary Table 1),run:Lestaurtinib_02601_R2,Plate:MR018",271 nM
same,potency estimated from few doses,"ULK3; compound concentrations:100 nM and 1000 nM (sheet 'Lestaurtinib' of Supplementary Table 1),run:Lestaurtinib_02601_R3,Plate:MR018",297 nM
same,potency estimated from few doses,"ULK3; compound concentrations:100 nM and 1000 nM (sheet 'Lestaurtinib' of Supplementary Table 1),run:Lestaurtinib_02624_R2,Plate:MR020",258 nM
same,potency estimated from few doses,"ULK3; compound concentrations:100 nM and 1000 nM (sheet 'Lestaurtinib' of Supplementary Table 1),run:Lestaurtinib_02624_R3,Plate:MR020",269 nM
same,potency estimated from few doses,"ULK3; compound concentrations:100 nM and 1000 nM (sheet 'Lestaurtinib' of Supplementary Table 1),run:Lestaurtinib_02724_R1,Plate:MR021",243 nM
same,potency estimated from few doses,"ULK3; compound concentrations:100 nM and 1000 nM (sheet 'Lestaurtinib' of Supplementary Table 1),run:Lestaurtinib_02724_R2,Plate:MR021",220 nM
same,potency estimated from few doses,"ULK3; compound concentrations:100 nM and 1000 nM (sheet 'Lestaurtinib' of Supplementary Table 1),run:Lestaurtinib_02741_R1,Plate:MR023",268 nM
same,potency estimated from few doses,"ULK3; compound concentrations:100 nM and 1000 nM (sheet 'Lestaurtinib' of Supplementary Table 1),run:Lestaurtinib_02748_R1,Plate:MR024",144 nM
same,potency estimated from few doses,"ULK3; compound concentrations:100 nM and 1000 nM (sheet 'Lestaurtinib' of Supplementary Table 1),run:Lestaurtinib_02748_R2,Plate:MR024",132 nM
same,potency estimated from few doses,"ULK3; compound concentrations:100 nM and 1000 nM (sheet 'Lestaurtinib' of Supplementary Table 1),run:Lestaurtinib_02752_R1,Plate:MR025",260 nM
same,potency estimated from few doses,"ULK3; compound concentrations:100 nM and 1000 nM (sheet 'Lestaurtinib' of Supplementary Table 1),run:Lestaurtinib_02765_R1,Plate:MR026",320 nM
same,potency estimated from few doses,"ULK3; compound concentrations:100 nM and 1000 nM (sheet 'Lestaurtinib' of Supplementary Table 1),run:Lestaurtinib_02765_R3,Plate:MR026",304 nM
same,potency estimated from few doses,"ULK3; compound concentrations:100 nM and 1000 nM (sheet 'Lestaurtinib' of Supplementary Table 1),run:Lestaurtinib_02768_R1,Plate:MR028",240 nM
same,potency estimated from few doses,"ULK3; compound concentrations:100 nM and 1000 nM (sheet 'Lestaurtinib' of Supplementary Table 1),run:Lestaurtinib_02768_R3,Plate:MR028",206 nM
same,potency estimated from few doses,"ULK3; compound concentrations:100 nM and 1000 nM (sheet 'Lestaurtinib' of Supplementary Table 1),run:Lestaurtinib_02802_R3,Plate:MR029",237 nM
same,potency estimated from few doses,ULK3; [1],236 nM
same,potency estimated from few doses,ULK3; [2],158 nM
same,potency estimated from few doses,"ULK3; compound concentrations:100 nM and 1000 nM (sheet 'Lestaurtinib' of Supplementary Table 1),run:Lestaurtinib_03172_R1,Plate:MR031",259 nM
same,potency estimated from few doses,ULK3; [3],261 nM
same,potency estimated from few doses,ULK3; [4],314 nM
